Data taken from PubChem BioAssay.
Activity calls are given as the source filed them.

Tests used:
[1] = tested on: Wnt5a (protein binding on small-molecule microarray); assay: small molecules binding Wnt5a protein – biophysical, small-molecule microarray, 635/667 nm fluorescence, primary screen (AID 1142); conditions: 635 nm fluorescence, higher = more signal;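 further: fluorescence read at 667 nm with signal to noise per printed feature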
[2] = ATP-based viability of Huh7 replicon cells – cell-based, CellTiter-Glo luminescence, basal, 48 h, cytotoxicity control for HCV replication inhibitor project, primary screen (AID 1143); conditions: higher = more signal, called active from +8 up or from −8 down;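 further: Huh7 hepatoma cells carrying a hepatitis C replication reporter with no stimulus; test concentration not given here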
[3] = basal CRE-LacZ reporter activity in PC12 – cell-based, unstimulated, primary screen (AID 1145); conditions: no forskolin, luminescence, 4.5 h, higher = more signal, called active from +8 up or from −8 down
[4] = forskolin-driven CRE-LacZ activity in PC12 – cell-based, CRE-LacZ reporter, forskolin-stimulated, primary screen (AID 1146); conditions: luminescence, 4.5 h, higher = more signal, called active from +8 up or from −8 down;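 further: PC12 cells with 6xCRE LacZ reporter stimulated by forskolin 10 µM; beta-galactosidase reporter signal reflecting CREB driven transcription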
[5] = target: Streptavidin (Streptomyces avidinii) (UniProt P22629); assay: compounds binding control protein streptavidin – biophysical, small-molecule microarray, 635/667 nm fluorescence, artefact control for SMM compound annotation, primary screen (AID 1147); conditions: higher = more signal;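 further: signal reflects streptavidin binding to arrayed compounds as a control protein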
Sequence of Streptavidin (Streptomyces avidinii) (P22629 whole entry, looked up): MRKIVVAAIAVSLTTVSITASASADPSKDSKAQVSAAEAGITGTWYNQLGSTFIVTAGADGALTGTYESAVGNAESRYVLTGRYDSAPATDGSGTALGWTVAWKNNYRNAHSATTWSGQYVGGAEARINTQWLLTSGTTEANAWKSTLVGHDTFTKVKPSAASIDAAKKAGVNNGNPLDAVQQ

[6] = probe aInhba binding on compound microarray – biochemical, small-molecule microarray, 635/667 nm fluorescence, primary screen (AID 1148); conditions: higher = more signal;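 further: score merges 667nm spot fluorescence with signal-to-noise for antibody binding to printed compounds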
Torsin-1A (Homo sapiens) [7] = target: Torsin-1A (Homo sapiens) (UniProt O14656); assay: TOR1A wild-type binding on microarray – cell lysate, small-molecule microarray, lysate, 635/667 nm, primary screen (AID 1149); conditions: COS7 hTOR1A-WT lysate, 635 nm fluorescence, higher = more signal
Sequence of Torsin-1A (Homo sapiens) (O14656 whole entry, looked up): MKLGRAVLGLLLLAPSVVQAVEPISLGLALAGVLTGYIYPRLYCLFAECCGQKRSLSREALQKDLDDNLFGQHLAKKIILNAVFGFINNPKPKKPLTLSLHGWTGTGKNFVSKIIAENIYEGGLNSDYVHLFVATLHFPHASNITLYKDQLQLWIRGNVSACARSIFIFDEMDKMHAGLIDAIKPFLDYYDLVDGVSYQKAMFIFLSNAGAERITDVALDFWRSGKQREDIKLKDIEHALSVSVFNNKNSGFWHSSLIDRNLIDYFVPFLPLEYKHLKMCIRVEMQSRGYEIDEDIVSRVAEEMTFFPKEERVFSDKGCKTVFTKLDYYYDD

Torsin-1A (Homo sapiens) [8] = target: Torsin-1A (Homo sapiens) (UniProt O14656); assay: torsin A mutant lysate binding on microarrays – cell lysate, small-molecule microarray, COS7 lysate, 635/667 nm fluorescence, primary screen (AID 1150); conditions: COS7 hTOR1A mutant lysate, 635 nm fluorescence, higher = more signal;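 further: score pools 667 nm emission and signal to noise measuring lysate protein binding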
[9] = tested on: Sonic hedgehog protein (Shh); assay: Sonic hedgehog microarray binding compounds – biochemical, small-molecule microarray, 635/667 nm fluorescence, primary screen (AID 1151); conditions: 635 nm fluorescence, higher = more signal;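 further: Shh protein binding to compounds spotted on small-molecule microarray slides; score combines spot fluorescence intensity with signal-to-noise across triplicate slides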
[10] = optical density shifts of acrAB sulA E. coli – strain DRC41, OD650, 48 h, E. coli filamentation inducer project, primary screen (AID 1152); conditions: higher = more signal, called active from +8 up or from −8 down;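 further: E. coli MC1000 strain DRC41 lacking acrAB efflux pump and sulA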
[11] = probe aLefty1 binding on compound microarray – biochemical, small-molecule microarray, 635/667 nm fluorescence, primary screen (AID 1153); conditions: higher = more signal;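 further: score merges spot fluorescence with signal-to-noise ratio from the scanned slide images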
[12] = plasmodial surface anion channel blockers, osmotic lysis – cell-based, P. falciparum Indochina, OD700, 1 h, primary screen (AID 1154); conditions: P. falciparum Indochina infected RBC osmotic lysis, higher = more signal, called active from +8 up or from −8 down
[13] = plasmodial surface anion channel blockers, osmotic lysis – cell-based, P. falciparum Indochina, OD700, 2 h, primary screen (AID 1155);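 further: lysis reports solute entry through the parasite surface anion channel PSAC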; conditions: P. falciparum Indochina infected erythrocytes, higher = more signal, called active from +8 up or from −8 down
[14] = changes in parasitized red cell lysis, either direction – P. falciparum Indochina, OD700, 3 h, PSAC antagonist project, primary screen (AID 1156); conditions: P. falciparum-infected erythrocytes, osmotic lysis, higher = more signal, called active from +8 up or from −8 down
[15] = plasmodial surface anion channel blockers, osmotic lysis – cell-based, P. falciparum Indochina, OD700, 18 h, primary screen (AID 1157); conditions: P. falciparum Indochina infected erythrocytes, osmotic lysis OD700, 18 h; higher = more signal, called active from +8 up or from −8 down
[16] = S6 kinase pathway phospho-S6 level changes – cell-based, A549, cytoblot, luminescence, serum-stimulated, primary screen (AID 1158); conditions: 5 h, higher = more signal;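 further: serum-stimulated A549 lung adenocarcinoma cells; signal is phosphorylated S6 detected by cytoblot immunostaining with HRP secondary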
[17] = target: NADPH oxidase 2 (Homo sapiens) (UniProt P04839); assay: compounds shifting NOX2 Amplex Red fluorescence – cell-based, HEK293-NOX2, PMA-stimulated, NOX inhibitor project, primary screen (AID 1159); conditions: 45 min, higher = more signal, called active from +8 up or from −8 down; further: test concentration not given here
Sequence of NADPH oxidase 2 (Homo sapiens) (P04839 whole entry, looked up): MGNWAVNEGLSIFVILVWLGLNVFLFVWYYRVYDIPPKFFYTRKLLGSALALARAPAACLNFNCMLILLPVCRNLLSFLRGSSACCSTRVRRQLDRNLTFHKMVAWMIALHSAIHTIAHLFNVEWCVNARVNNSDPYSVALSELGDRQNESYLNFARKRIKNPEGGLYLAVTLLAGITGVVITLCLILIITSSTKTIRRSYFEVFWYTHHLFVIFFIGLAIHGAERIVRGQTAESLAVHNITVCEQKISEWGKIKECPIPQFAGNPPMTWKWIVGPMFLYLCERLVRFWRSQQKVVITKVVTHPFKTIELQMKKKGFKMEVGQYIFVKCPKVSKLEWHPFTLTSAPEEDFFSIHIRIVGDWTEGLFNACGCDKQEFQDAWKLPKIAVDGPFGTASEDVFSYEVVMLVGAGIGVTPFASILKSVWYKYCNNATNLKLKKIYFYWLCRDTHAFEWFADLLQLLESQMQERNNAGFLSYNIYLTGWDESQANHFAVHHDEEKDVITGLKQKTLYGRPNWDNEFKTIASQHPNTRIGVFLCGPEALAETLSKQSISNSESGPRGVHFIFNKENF

[18] = target: NADPH oxidase 4 (Homo sapiens) (UniProt Q9NPH5); assay: compounds shifting NOX4 Amplex Red fluorescence – cell-based, HEK293-NOX4, tetracycline-induced, NOX inhibitor project, primary screen (AID 1160); conditions: HEK293-NOX4, Amplex Red H2O2 fluorescence, 45 min; higher = more signal, called active from +8 up or from −8 down
Sequence of NADPH oxidase 4 (Homo sapiens) (Q9NPH5 whole entry, looked up): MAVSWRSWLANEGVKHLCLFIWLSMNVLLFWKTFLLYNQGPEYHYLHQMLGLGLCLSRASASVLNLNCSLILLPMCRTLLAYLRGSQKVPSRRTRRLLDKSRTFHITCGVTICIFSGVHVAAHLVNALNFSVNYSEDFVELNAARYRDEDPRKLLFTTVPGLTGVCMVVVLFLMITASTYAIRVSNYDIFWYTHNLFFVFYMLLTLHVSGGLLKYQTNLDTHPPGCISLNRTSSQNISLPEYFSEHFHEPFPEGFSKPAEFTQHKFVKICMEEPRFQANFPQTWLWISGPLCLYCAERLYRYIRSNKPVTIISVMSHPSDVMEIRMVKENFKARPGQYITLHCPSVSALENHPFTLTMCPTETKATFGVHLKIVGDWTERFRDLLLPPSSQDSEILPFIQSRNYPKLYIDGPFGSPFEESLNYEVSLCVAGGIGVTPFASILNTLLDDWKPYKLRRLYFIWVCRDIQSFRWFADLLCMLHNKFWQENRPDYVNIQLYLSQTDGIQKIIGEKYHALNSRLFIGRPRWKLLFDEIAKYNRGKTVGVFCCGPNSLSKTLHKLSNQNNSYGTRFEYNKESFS

[19] = target: NADPH oxidase 5 (Homo sapiens) (UniProt Q96PH1); assay: compounds shifting NOX5 Amplex Red fluorescence – cell-based, HEK293-NOX5, NOX inhibitor project, primary screen (AID 1161); conditions: HEK293-NOX5, ionomycin, 45 min, higher = more signal
Sequence of NADPH oxidase 5 (Homo sapiens) (Q96PH1 whole entry, looked up): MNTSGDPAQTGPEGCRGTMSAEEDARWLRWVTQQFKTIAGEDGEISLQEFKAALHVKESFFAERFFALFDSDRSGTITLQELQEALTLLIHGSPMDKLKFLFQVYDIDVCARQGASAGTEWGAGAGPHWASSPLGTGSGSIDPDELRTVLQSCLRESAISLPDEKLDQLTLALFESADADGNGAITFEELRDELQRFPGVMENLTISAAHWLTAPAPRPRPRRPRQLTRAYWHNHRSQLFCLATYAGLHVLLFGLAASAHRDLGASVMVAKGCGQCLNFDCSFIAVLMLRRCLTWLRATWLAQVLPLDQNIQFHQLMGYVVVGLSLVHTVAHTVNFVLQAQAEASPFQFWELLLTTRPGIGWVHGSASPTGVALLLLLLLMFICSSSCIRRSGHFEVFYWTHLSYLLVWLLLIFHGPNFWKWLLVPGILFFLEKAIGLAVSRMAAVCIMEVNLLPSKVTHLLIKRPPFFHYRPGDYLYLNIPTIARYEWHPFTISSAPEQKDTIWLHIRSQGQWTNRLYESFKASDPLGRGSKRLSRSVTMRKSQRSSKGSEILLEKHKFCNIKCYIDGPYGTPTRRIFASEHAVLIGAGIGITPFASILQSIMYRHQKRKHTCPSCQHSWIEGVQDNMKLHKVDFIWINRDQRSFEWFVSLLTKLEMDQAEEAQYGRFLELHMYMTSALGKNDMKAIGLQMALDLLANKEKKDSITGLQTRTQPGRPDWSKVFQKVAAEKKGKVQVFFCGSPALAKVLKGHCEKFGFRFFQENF

[20] = compound effects on lung adenocarcinoma cell viability – A549, calcein-AM fluorescence, 48 h, basal, profiling panel (AID 1162); conditions: higher = more signal; further: test concentration not given here

SMILES | composite z-score [1] | z-score [2] | z-score [3] | z-score [4] | composite z-score [5] | composite z-score [6] | composite z-score (Torsin-1A (Homo sapiens) [7]) | composite z-score (Torsin-1A (Homo sapiens) [8]) | composite z-score [9] | z-score [10] | composite z-score [11] | z-score [12] | z-score [13] | z-score [14] | z-score [15] | z-score [16] | z-score [17] | z-score [18] | z-score [19] | z-score [20]
CC(C)CCC[C@@H](C)[C@H]1CC[C@@]2(C)C3=C(CC[C@]12C)[C@@]1(C)CC[C@H](OC(=O)CCl)C(C)(C)C1CC3 (stereo not given in full) | 0.109 | -0.186 (inactive) | 1.3 (inactive) | -0.731 (inactive) | 0.0285 | -0.251 | 0.662 | 0.358 | 0.588 | 3.33 (inactive) | -0.194 | -0.0025 (inactive) | -0.116 (inactive) | -0.417 (inactive) | 0.01 (inactive) | 0.413 | -0.776 (inactive) | 0.446 (inactive) | 0.517 | 1.98
CC(C)C[C@@H]1NC(=O)[C@@]23C(=O)N[C@@H](Cc4ccccc4)C2[C@H](C)[C@@]2(C)O[C@H]2C3/C=C/C/C=C\CNC(=O)[C@H](Cc2ccccc2)NC1=O (stereo not given in full) | -0.108 | -4.13 (inactive) | 4.56 (inactive) | -2.06 (inactive) | -0.198 | -0.082 | 0.305 | 0.384 | 0.46 | 1.76 (inactive) | -0.147 | 1.53 (inactive) | -0.0735 (inactive) | 0.966 (inactive) | 0.256 (inactive) | 0.497 | -0.188 (inactive) | 0.692 (inactive) | -3.15 | 0.823
C=CCOC(=O)[C@H]1[C@@H]2C(=O)O[C@@H](c3ccccc3)[C@@H](c3ccccc3)N2[C@@H](c2ccc(OCCOC(=O)[C@H]3C[C@H]4C(=O)N5CCC[C@H]5C(=O)N4[C@H]3c3cccc(OCCO)c3)cc2)[C@]12C(=O)Nc1ccccc12 | 0.135 | -2.03 (inactive) | 1.22 (inactive) | -0.378 (inactive) | -0.0186 | -0.0849 | 0.292 | 1.54 | 1.18 | 1.18 (inactive) | -0.106 | 5.04 (inactive) | 1.7 (inactive) | -0.158 (inactive) | 0.741 (inactive) | -0.0338 | 2.26 (inactive) | 1.57 (inactive) | 1.43 | 0.552
COc1ccc([Si](C)(C)[C@@H]2[C@@H](CC(=O)N3CCC[C@H]3CO)O[C@]3(C(=O)N(Cc4ccc(N5CCC5=O)cc4)c4ccccc43)[C@H]2C)cc1 | 0.0507 | -1.8 (inactive) | 0.861 (inactive) | -1.19 (inactive) | 0.761 | 0.027 | 0.572 | 0.409 | 1.55 | 0.436 (inactive) | 0.156 | 7.47 (inactive) | 1.49 (inactive) | -0.836 (inactive) | 0.77 (inactive) | 0.127 | 2.99 (inactive) | 1.58 (inactive) | 4.86 | -0.639
C=CCC(OC(C)=O)[C@@H]1[C@@H](N(Cc2cccc3ccccc23)C(=O)Cc2ccc(OC)cc2)c2cc(OCCCO)ccc2N1C(=O)Cc1ccc(OC)cc1 (stereo not given in full) | -0.143 | -0.627 (inactive) | 1.78 (inactive) | -1.2 (inactive) | 0.131 | -0.0986 | 0.271 | -0.482 | 0.0188 | 2.17 (inactive) | 0.051 | 1.62 (inactive) | 0.317 (inactive) | 0.119 (inactive) | 0.506 (inactive) | 0.623 | 0.459 (inactive) | -0.451 (inactive) | 2.4 | 1.25
C=C(CCCC)/C(=C/C[C@@H](OC(=O)c1ccncc1)c1ccc(OCCO)cc1)c1cnc2ccccc2c1 | 0.826 | -1.93 (inactive) | 13.4 (active) | -0.929 (inactive) | 1.72 | 0.108 | 0.546 | 0.653 | 2.1 | 1.21 (inactive) | 0.199 | 26.2 (active) | 9.47 (active) | 1.54 (inactive) | 1.39 (inactive) | -0.175 | -1.06 (inactive) | -1.43 (inactive) | -0.922 | 0.4
CC(C)[Si](C#C[Si](C(C)C)(C(C)C)C(C)C)(O[C@H](C)c1cn([C@H](C)c2ccccc2)nn1)C(C)C | 0.0985 | -1.48 (inactive) | -0.332 (inactive) | -1.59 (inactive) | 0.434 | -0.0209 | 0.144 | 0.477 | 1.14 | 2.49 (inactive) | 0.241 | 0.792 (inactive) | -0.533 (inactive) | -0.926 (inactive) | -1.01 (inactive) | 0.728 | 0.586 (inactive) | 0.587 (inactive) | 0.265 | 2.27
COC(=O)c1c2oc(c1C(=O)OC)C(=O)N[C@@H](C(C)C)Cn1nncc1C1(CCCCC1)NC(=O)N[C@H](CO)CC2 | -0.0906 | -0.475 (inactive) | 1.44 (inactive) | -0.575 (inactive) | 0.235 | -0.195 | 0.217 | -0.422 | -0.0256 | 3.17 (inactive) | -0.235 | 1.05 (inactive) | 1.49 (inactive) | 0.168 (inactive) | 1.41 (inactive) | 0.651 | 0.234 (inactive) | 0.991 (inactive) | -0.162 | 2.55
CCOC(=O)C[C@H]1[C@H](OC(=O)Cc2ccc3c(c2)OCO3)[C@@H](NC(=O)c2ccc3ccccc3c2)c2cc(OCCCO)ccc2N1C(=O)c1ccc2ccccc2n1 | 0.0364 | -2.81 (inactive) | 7.41 (inactive) | -1.37 (inactive) | 0.398 | 0.219 | 0.0253 | 0.107 | 0.555 | 0.869 (inactive) | 0.169 | 11.8 (active) | 1.44 (inactive) | -0.859 (inactive) | 0.0679 (inactive) | 1.49 | 0.0194 (inactive) | -0.0398 (inactive) | -3.84 | 3.85
